In the library only some 2.3% were active in any assay of this set; here they are far more common.
CHRM1 antagonist: blocks human M1 muscarinic receptor; P11229; CHO-K1 hM1, Fluo-8 calcium fluorescence, ACh EC80 antagonist; inhibition, % at 3 µM; 360,000 compounds, 1.3% hits; AID 588852;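 active means percent inhibition above its own plate's cutoff, namely the mean of that plate's compound wells plus 3 SD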;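 further: peak over basal fluorescence ratio during 140 s after agonist addition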
Target sequence (P11229 whole entry, looked up): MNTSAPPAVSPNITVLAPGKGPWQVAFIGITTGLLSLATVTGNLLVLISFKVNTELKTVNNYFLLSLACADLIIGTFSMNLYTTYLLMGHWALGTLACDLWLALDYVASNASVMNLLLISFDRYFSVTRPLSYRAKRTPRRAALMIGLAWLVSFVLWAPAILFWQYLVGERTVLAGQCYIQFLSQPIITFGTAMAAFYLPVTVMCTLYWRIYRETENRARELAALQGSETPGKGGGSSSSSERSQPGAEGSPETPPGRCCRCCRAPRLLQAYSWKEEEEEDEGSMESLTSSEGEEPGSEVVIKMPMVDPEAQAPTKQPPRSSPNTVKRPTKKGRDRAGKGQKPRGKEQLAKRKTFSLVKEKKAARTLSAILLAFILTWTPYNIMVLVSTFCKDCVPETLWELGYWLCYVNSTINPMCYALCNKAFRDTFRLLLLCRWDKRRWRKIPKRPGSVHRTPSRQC
CHRM1 PAM: human CHRM1 positive allosteric modulation; 360,000 compounds, 0.088% hits; activation, % at 3 µM; CHO-K1 hM1, Fluo-8 calcium fluorescence, ACh EC20; 0% = ACh EC20, 100% = maximal ACh; in the data active means activation above about 19%, passing the limit was not always enough
CHO-K1 Ca ag: nonselective activator or artifact in parental CHO-K1 cells; Fluo-8 calcium fluorescence; scaled to maximal ATP response, vehicle zero; 360,000 compounds, 0.48% hits; activation, % at 3 µM; in the data active means activation above about 15%;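 further: untransfected CHO-K1 host cells lacking M1 receptor as counterscreen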
M1 ag: agonists of human M1 muscarinic receptor | activation, % at 3 µM | P11229 | 360,000 compounds, 0.33% hits | CHO-K1 hM1, Fluo-8 calcium fluorescence, agonist mode; 0% DMSO, 100% acetylcholine EC100;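 active means activation above the run's mean compound activation plus 3 SD, cut at about 16% in these data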;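 further: peak over basal fluorescence ratio within a 140 s kinetic read after compound addition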
CHO-K1 Ca PAM: nonselective activator or artifact in parental CHO-K1 calcium assay | ATP EC20, Fluo-8 calcium fluorescence; 0% at ATP EC20, 100% at ATP max | activation, % at 3 µM | 360,000 compounds, 0.02% hits | AID 602247;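 active means activation above the run cutoff, the mean activation of all test compounds plus 3 SD, cut at about 40% in these data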;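 further: peak over basal fluorescence ratio in a 140 s read after ATP addition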
CHO-K1 Ca antag: counter-screen for M1 antagonists: effect in parental CHO-K1 cells | ATP-induced calcium, Fluo-8 fluorescence | inhibition, % at 3 µM | 360,000 compounds, 0.6% hits;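 active means inhibition above a per-plate cutoff, the plate's mean sample inhibition plus 3 SD, cut at about 24% in these data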
Numbers stand for hits; n = inactive; x = not tested or not shown.

SMILES	CHRM1 antagonist	CHRM1 PAM	CHO-K1 Ca ag	M1 ag	CHO-K1 Ca PAM	CHO-K1 Ca antag
COc1ccc(NC(=O)CCCNC(=O)Cn2cnc3sc(C)c(C)c3c2=O)c(OC)c1	22	n	n	n	n	n
CC(C)(C)NC(=O)C(c1ccc(F)cc1)N(CCc1ccccc1)C(=O)c1ccn[nH]1 (stereo not drawn)	n	n	15	n	n	n
COc1ccc(-c2nc3c4ccccc4ccn3c2Cc2ccsc2)cc1OC	n	n	n	n	n	24
O=C(NC(c1ccc(-c2ccccc2)cc1)c1cnccn1)C1CCN(Cc2ccc(Oc3ccccc3)cc2)CC1 (stereo not drawn)	n	n	n	n	n	n
C[C@H](CO)N1C[C@H](C)[C@H](CN(C)S(=O)(=O)c2cccc(C#N)c2)OCc2cnnn2CCCC1=O	n	n	n	n	n	n
CC(=NNc1nc2ccccc2s1)c1ncccn1	n	n	n	n	n	27
O=C1OC(COc2ccc(Br)cc2)CN1c1ccccc1 (stereo not drawn)	n	n	n	n	n	n
COc1ccc(C(=O)N2CCCC(c3cc(C(=O)Nc4ccccc4)no3)C2)cc1 (stereo not drawn)	n	n	n	n	n	n
CN(Cc1cn[nH]c1-c1ccc(-c2ccccc2)cc1)CC1CCOCC1	n	n	17	n	n	n
COc1ccccc1CC1S/C(=N/N=C/c2ccco2)NC1=O (stereo not drawn)	n	n	n	n	n	n
O=C(Nc1cccc(S(=O)(=O)N2CCOCC2)c1)c1cn(-c2ccccc2)nc1-c1ccccc1	n	n	n	n	n	n
COc1ccc(Nc2nnc(-c3ccc(O)cc3)c3ccccc23)cc1	59	n	n	n	n	n
Cc1ccc(-n2c(O)c(C=NCc3ccccn3)c3ccccc3c2=O)cc1	n	n	n	n	n	n
O=[N+]([O-])/C=C/c1cn(Cc2ccccc2)c2ccccc12	n	n	n	n	n	n
CCCCNS(=O)(=O)NC(=O)C1=C(N2CCCC2)COC1=O	n	n	n	n	n	26.7
CC[n+]1ccccc1/C=C/c1ccc(N(C)C)cc1	n	n	n	n	n	n
O=C1CCC(=O)N1c1ccc(NC2CCN(Cc3ccccc3)CC2)c([N+](=O)[O-])c1	n	n	n	n	n	n
COc1cc(CN2CC(=O)N(c3cccc(Cl)c3C)C2=S)cc(OC)c1OC	n	n	23	n	n	n
CC1CCN(C(=O)C2CCN(c3nnc(-n4cccc4)s3)CC2)CC1	n	n	n	n	n	57
Cc1onc(-c2ccccc2)c1C(O)c1ccc(F)cc1 (stereo not drawn)	42.2	n	n	n	n	32.5
Cc1ccc(NC(=S)NC(=O)Cc2ccccc2)c(O)c1	n	n	n	17.9	n	n
Cc1ccc2nc(N)nnc2c1	n	n	n	n	n	n
CCN(C(=O)CSc1ncccn1)c1cccc2ccccc12	n	n	n	n	n	n
CC(C)(C)c1ccc(C(=O)NC(=S)NCc2cccnc2)cc1	n	n	n	n	n	n
CC(C)(C)c1ccc(CC(=O)N2CCC2(C)C(=O)Nc2ccc3[nH]ncc3c2)cc1 (stereo not drawn)	n	n	n	n	n	n
SMILES	CHRM1 antagonist	CHRM1 PAM	CHO-K1 Ca ag	M1 ag	CHO-K1 Ca PAM	CHO-K1 Ca antag
FC(F)(F)c1cccc(OCC2CNC(=S)O2)c1 (stereo not drawn)	n	n	n	n	n	n
COC(=O)c1ccc(C(=O)OC)c(NC(=O)COC(=O)C23CC4CC(CC(O)(C4)C2)C3)c1	n	n	n	n	n	33.1
Cc1cccc(-n2[nH]c(C)c(C=Nc3ccc4[nH]c(=O)[nH]c4c3)c2=O)c1	n	n	n	n	n	28.4
CC(=O)N(c1ccccc1)C1CCCC1	n	n	n	n	n	n
O=C(O)c1ccc(N2C(=O)c3ccccc3C2=O)cc1[N+](=O)[O-]	n	n	n	n	n	n
COC(=O)c1ccc2c(c1)N(Cc1nc(-c3ccc(Cl)cc3)oc1C)C(=O)C1CCCN21 (stereo not drawn)	n	n	n	n	n	n
CCOC(=O)/C(=C/C=C1\Sc2ccccc2N1CC)C(C)=O	n	n	18	19	n	28
O=[N+]([O-])c1cccc(COc2ccc(CN3CCCCC3)cc2)c1	86.7	n	n	n	n	n
CNC(=O)COC(=O)CCC(=O)c1cccs1	n	n	n	n	n	n
O=C(COc1ccccc1)NC(=S)N1CCc2ccccc21	n	n	n	n	n	24
CCOC(=O)c1sc(=S)n(-c2ccccc2)c1C	n	n	n	n	n	n
CCCCN(CCCC)C(=S)NC(=O)c1ccccc1Cl	n	n	n	n	n	n
CCCCCCn1cc(C(=O)O)c(=O)c2ccccc21	n	n	n	32.1	n	n
CC(=O)Nc1ccc(C(=O)NCC2CCCCC2)cc1	n	n	n	n	n	n
Cc1cc(N2CCCCCC2)nc(-c2ccccc2O)n1	n	n	n	n	n	n
